Measurements from PubChem BioAssay AID1159580 (chemical genetic matrix, 2015).
Where “and” joins values, the source holds several entries; their conditions need not be identical. Identical values can stand only once. The campaign covered roughly 5,500 compounds. About 2,000 (36%) were called active. Not shown: some 18% with an inconclusive outcome. Cut-off read from the data, not from the text of the source: active = normalized growth mostly below about 0.91 (no sharp cut-off); inconclusive = no clear call, values can overlap the other calls; inactive = mostly above about 0.92. The list shows a part of the results.

Test: chemical genetic growth profiling, strain panel (AID 1159580);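 note: tested at 20 µM; growth read once vehicle control cultures reached saturation at 30 °C; 1 = growth at the plate median or of vehicle wells; lower values mean less growth of the strain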
Conditions: S. cerevisiae deletion strains, growth OD

Measured: normalized growth

O=c1cc(-c2cc(O)c(O)c(O)c2)oc2cc(O)cc(O)c12
active: locus YAL021C, strain ccr4, hits give low values 0.901 | locus YBR023C, strain chs3, hits give low values 0.897 | locus YBR231C, strain swc5, hits give low values 0.909 | locus YDR069C, strain doa4, hits give low values 0.855
inactive: locus YAL013W, strain DEP1, hits give low values 0.997 | locus YAL026C, strain drs2, hits give low values 0.927 | locus YAL030W, strain snc1, hits give low values 1.01 | locus YBL061C, strain skt5, hits give low values 0.942 | locus YBR009C, strain hhf1, hits give low values 0.95 | locus YBR021W, strain FUR4, hits give low values 1.07 | locus YBR171W, strain sec66, hits give low values 1 | locus YBR229C, strain ROT2, hits give low values 0.988 | locus YBR279W, strain paf1, hits give low values 0.935 | locus YCL011C, strain gbp2, hits give low values 0.946 | locus YCL016C, strain dcc1, hits give low values 0.94 | locus YCL029C, strain bik1, hits give low values 0.988 | locus YCL061C, strain MRC1, hits give low values 0.942 | locus YCL069W, strain vba3, hits give low values 0.997 | locus YCR088W, strain abp1, hits give low values 0.995 | locus YDL005C, strain med2, hits give low values 1.02 | locus YDL035C, strain GPR1, hits give low values 0.992 | locus YDL040C, strain nat1, hits give low values 1.04 | locus YDL074C, strain BRE1, hits give low values 0.957 | locus YDL101C, strain DUN1, hits give low values 1.01 | locus YDL134C, strain PPH21, hits give low values 1.05 | locus YDL185W, strain tfp1, hits give low values 0.941 | locus YDL192W, strain arf1, hits give low values 0.971 | locus YDR001C, strain nth1, hits give low values 1.01 | locus YDR101C, strain arx1, hits give low values 1.01 | locus YDR137W, strain rgp1, hits give low values 0.992 | locus YDR159W, strain sac3, hits give low values 1.05 | locus YDR162C, strain NBP2, hits give low values 1.03 | locus YDR195W, strain ref2 1.05 | locus YDR297W, strain sur2, hits give low values 0.971 | locus YDR318W, strain mcm21, hits give low values 0.995 | locus YDR334W, strain swr1, hits give low values 0.978 | locus YDR335W, strain msn5, hits give low values 0.986 | locus YDR388W, hits give low values 0.996 | locus YDR392W, strain spt3, hits give low values 0.893 | locus YDR502C, strain sam2, hits give low values 0.984 | locus YEL003W, strain gim4, hits give low values 0.957 | locus YEL037C, strain rad23, hits give low values 0.979 | locus YEL061C, strain CIN8 (second series), hits give low values 1 | locus YEL061C, strain CIN8, hits give low values 1 | locus YER015W, strain faa2, hits give low values 0.984 | locus YER016W, strain bim1, hits give low values 1 | locus YER110C, hits give low values 0.996 | locus YER111C, strain swi4, hits give low values 0.965 | locus YER155C, strain BEM2 (second series), hits give low values 0.938 | locus YER155C, strain BEM2, hits give low values 1.03 | locus YER167W, strain BCK2, hits give low values 1.01 | locus YFR010W, strain ubp6, hits give low values 0.942 | locus YGL078C, strain dbp3, hits give low values 0.979 | locus YGL086W, strain mad1, hits give low values 1.01 | locus YGL167C, strain pmr1, hits give low values 0.988 | locus YGL173C, strain kem1, hits give low values 0.967 | locus YGL227W, strain vid30, hits give low values 1.01 | locus YGL240W, strain doc1, hits give low values 1.02 | locus YGL248W, strain PDE1, hits give low values 1.01 | locus YGL253W, strain hxk2, hits give low values 0.948 | locus YGR135W, strain pre9, hits give low values 0.96 | locus YGR252W, strain gcn5, hits give low values 1 | locus YHR013C, strain ard1, hits give low values 0.904 | locus YHR027C, strain rpn1, hits give low values 0.978 | locus YHR030C, strain SLT2, hits give low values 0.989 and 1.07 | locus YHR079C, strain IRE1 (second series), hits give low values 1.02 | locus YHR079C, strain IRE1, hits give low values 1.06 | locus YHR094C, strain hxt1, hits give low values 1.02 | locus YHR129C, strain ARP1, hits give low values 0.986 | locus YHR142W, strain chs7, hits give low values 0.911 | locus YHR200W, strain rpn10, hits give low values 0.97 | locus YIL066C, strain RNR3, hits give low values 0.989 | locus YIL073C, strain SPO22, hits give low values 0.964 | locus YIL125W, strain kgd1, hits give low values 0.985 | locus YIR030C, strain dcg1, hits give low values 1 | locus YJL092W, strain hpr5, hits give low values 0.996 | locus YJL095W, strain BCK1 (second series), hits give low values 0.95 | locus YJL095W, strain BCK1, hits give low values 0.973 and 1.01 | locus YJL115W, strain asf1, hits give low values 1.01 | locus YJL129C, strain trk1, hits give low values 0.991 | locus YJL134W, strain LCB3, hits give low values 0.994 | locus YJL154C, strain vps35, hits give low values 1.02 | locus YJL164C, strain tpk1, hits give low values 0.954 | locus YJL166W, strain qcr8, hits give low values 0.957 | locus YJL168C, strain set2, hits give low values 0.998 | locus YJL187C, strain SWE1 (second series), hits give low values 0.974 | locus YJL187C, strain SWE1, hits give low values 0.986 | locus YJR043C, strain POL32, hits give low values 1 | locus YJR066W, strain TOR1, hits give low values 0.981
